Bioassay records: PubChem BioAssay, National Center for Advancing Translational Sciences (NCATS)
Most compounds without a hit are left out; they make up all but 2.8% or so of the library.
WRN helicase inh – inhibitors of human WRN helicase; Q14191; WRN helicase unwinding, fluorescent forked duplex, kinetic; Potency, µM (titrated, usually from 114 µM), inactives show at the highest dose activity change, negative = inhibition, most hits filed as inhibitors; 360,000 tested, 0.46% active; further: potency means the concentration at half of the fitted maximal effect; on the % scale 0 is the no-effect control and ±100 the full control effect; nearly all actives have a fitted effect of over 55% in size
Target sequence (Q14191 whole entry, looked up): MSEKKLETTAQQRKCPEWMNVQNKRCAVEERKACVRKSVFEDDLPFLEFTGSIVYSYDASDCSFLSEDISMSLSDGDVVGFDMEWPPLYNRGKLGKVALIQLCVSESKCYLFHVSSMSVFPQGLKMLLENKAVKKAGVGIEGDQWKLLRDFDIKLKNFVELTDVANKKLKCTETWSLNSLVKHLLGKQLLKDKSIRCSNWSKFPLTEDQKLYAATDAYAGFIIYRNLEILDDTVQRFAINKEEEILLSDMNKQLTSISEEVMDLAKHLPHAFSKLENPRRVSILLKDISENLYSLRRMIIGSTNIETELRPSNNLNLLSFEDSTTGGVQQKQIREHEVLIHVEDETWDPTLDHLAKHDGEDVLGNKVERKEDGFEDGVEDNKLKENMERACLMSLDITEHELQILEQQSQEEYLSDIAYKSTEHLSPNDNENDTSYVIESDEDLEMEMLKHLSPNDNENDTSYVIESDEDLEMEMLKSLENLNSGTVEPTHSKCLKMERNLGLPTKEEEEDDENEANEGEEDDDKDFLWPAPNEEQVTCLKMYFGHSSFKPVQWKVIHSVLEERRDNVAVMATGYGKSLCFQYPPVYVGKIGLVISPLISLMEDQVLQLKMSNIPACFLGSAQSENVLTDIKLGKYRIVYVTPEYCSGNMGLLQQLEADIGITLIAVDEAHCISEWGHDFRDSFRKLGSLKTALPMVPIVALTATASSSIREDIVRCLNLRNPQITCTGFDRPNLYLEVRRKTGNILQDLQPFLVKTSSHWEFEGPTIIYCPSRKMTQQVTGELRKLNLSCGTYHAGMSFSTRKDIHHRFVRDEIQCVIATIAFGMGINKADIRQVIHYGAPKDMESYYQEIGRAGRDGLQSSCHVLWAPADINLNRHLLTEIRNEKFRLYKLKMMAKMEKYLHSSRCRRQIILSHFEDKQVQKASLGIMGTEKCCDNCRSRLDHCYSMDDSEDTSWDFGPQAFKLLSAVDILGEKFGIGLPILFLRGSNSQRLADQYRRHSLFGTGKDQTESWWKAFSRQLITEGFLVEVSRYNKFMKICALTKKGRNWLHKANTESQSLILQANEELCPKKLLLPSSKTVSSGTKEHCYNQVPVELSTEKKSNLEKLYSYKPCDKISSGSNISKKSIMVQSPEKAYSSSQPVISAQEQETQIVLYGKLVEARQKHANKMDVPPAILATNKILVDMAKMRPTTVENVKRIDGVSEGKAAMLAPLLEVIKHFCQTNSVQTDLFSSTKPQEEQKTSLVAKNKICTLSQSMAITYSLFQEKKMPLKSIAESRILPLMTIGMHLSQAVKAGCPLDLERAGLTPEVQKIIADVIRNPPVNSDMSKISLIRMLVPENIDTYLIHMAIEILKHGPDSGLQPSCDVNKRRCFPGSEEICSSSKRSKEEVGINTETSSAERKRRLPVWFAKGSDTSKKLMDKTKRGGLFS
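Kinetic red-fluorescence monitoring (525/598 nm) tracks WRN helicase activity after 100 nM fluorophore-quencher forked duplex and 2 mM ATP are added to 20 nM enzyme pretreated 15 min at room temperature with compound.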
POLH inh – blocks human DNA polymerase eta activity | Q9Y253 | recombinant Pol eta, fluorescent DNA replication assay | Potency, µM (highest dose often 114 µM), for inactives: at the highest dose activity change, negative = inhibition, most hits filed as inhibitors | 390,000 tested, 1.2% active | AID 588591; further: potency means the concentration at half of the fitted maximal effect; on the % scale 0 is the no-effect control and ±100 the full control effect
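Pol eta at 10 nM preincubated with compounds 15 min at room temperature; reaction started with fluorescent substrate (50 nM final) and read kinetically at 0 and 10 min.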
Pol beta inh – blocks human DNA polymerase beta activity; 340,000 tested, 1.3% active; Pol beta primer extension/strand displacement, fluorescence kinetic; P06746; Potency, µM (top dose mostly 114 µM), inactives show at the top dose activity change, negative = inhibition, usual class: inhibitors; AID 485314; further: potency means the concentration at half of the fitted maximal effect; on the % scale 0 is the no-effect control and ±100 the full control effect
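Enzyme-only controls used 10 nM Pol beta; buffer lacking enzyme served as negative control. Compound preincubated 15 min, then 50 nM substrate added; 0 and 10 min reads at room temperature.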
Pol iota inh – inhibitors of human DNA polymerase iota | Pol iota fluorescent replication assay, 10 min | 390,000 tested, 1% active | Potency, µM (series often up to 115 µM), without a hit: top-dose activity, negative = inhibition, hits mostly inhibitors; further: potency means the concentration at half of the fitted maximal effect
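Fluorescent replication assay read twice, at 0 min and 10 min after adding 50 nM (final) substrate. Enzyme (10 nM) and compounds were first incubated 15 min at room temperature; enzyme-free buffer wells were negative controls.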
POLK inh – DNA polymerase kappa (human) inhibition. Q9UBT6. purified Pol kappa, fluorescent DNA synthesis assay, 10 min. Potency, µM (top dose mostly 107 µM), for inactives: top-dose activity, negative = inhibition, hits mostly inhibitors. 400,000 tested, 0.53% active; further: potency means the concentration at half of the fitted maximal effect; on the % scale 0 is the no-effect control and ±100 the full control effect
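Kinetic fluorescence screen: compound preincubated 15 min RT with 10 nM enzyme; 50 nM substrate (final) initiates; reads at 0/10 min.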
PI5P4Ka inh – PI5P4K alpha (human) kinase inhibition; PI5P4Kalpha enzyme, ADP-Glo luminescence, 60 min; stronger effect = lower value; P48426; max response, %; 330,000 tested, 1.2% active; active means max response of -50% or lower; inconclusive means between -30% and -50%; inactive means -30% or higher; further: value at the top dose of about 77 µM; on the % scale 0 is the no-effect control and ±100 the full control effect
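Reactions run in 0.038 M HEPES pH 7.4, 0.28 mM EGTA, 0.1% CHAPS and 5% DMSO, with PI5P4Kalpha, substrate, compound and 5 microM ATP final, one hour at room temperature. Readout is ADP-Glo luminescence.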
TbPGK inh – validation of Trypanosoma brucei phosphoglycerate kinase inhibitors; TbPGK coupled GAPDH assay, Kinase-Glo luminescence; Potency, µM (titrated, usually from 57.5 µM), for the others: at the top dose activity change, negative = inhibition, hits mostly inhibitors; 500 tested, 79% active; AID 686980; shares compounds with POLK inh; further: potency means the concentration at half of the fitted maximal effect; on the % scale 0 is the no-effect control and ±100 the full control effect; nearly all actives have a fitted effect of over 65% in size
Pol iota confirm – Human Pol iota inhibitor confirmatory assay. shares compounds with POLK inh. Pol iota primer extension, TAMRA/BHQ fluorescence. Potency, µM, most hits filed as inhibitors. 1,500 tested, 77% active; further: potency means the concentration at half of the fitted maximal effect
Starred values were filed as active, the others as inactive; ? = inconclusive; / = no result given; ! = not confirmed by another sample; [ ] = dose if it differs, or a comment. Unless noted, the call rests on the fitted dose curve; in most records, active means well fitted curve in the direction sought with a large enough effect; inconclusive means small, poorly fitted or top-dose-only effect, or another doubt; inactive means no such curve, though single readings can be large; an effect the other way counts as inactive or inconclusive.

SMILES	WRN helicase inh	POLH inh	Pol beta inh	Pol iota inh	POLK inh	PI5P4Ka inh	Pol iota confirm	others
Cc1ccc(N=C2NC(=O)S/C2=C\c2ccco2)cc1	?	-17.4%	7.94µM*	?	-45.7%	-6.7	67*
CCc1ccc2nc(NC(=O)C3CSC4(C)CCC(=O)N34)sc2c1 (stereo not drawn)	-5.5%	-18.1%	/	-7.6%	-5.0%	-0.3	/
Cc1cc(C)c2c(N)c3cccc(C)c3nc2n1	0.2%	-18.7%	12.6µM*	?	?	-5.9	33.6*
COc1cccc2c1NC(C(=O)O)C1CC=CC21 (stereo not drawn)	12.6µM*	2.51µM*	1.78µM*	1µM*	7.94µM*	-96.2*	/	TbPGK inh=8.19µM*
Cc1ccc2nc(N3C(=O)C(O)=C(C(=O)c4ccco4)C3c3cccs3)sc2c1 (stereo not drawn)	-30.4%	-12.1%	3.0%	?	-27.1%	/	/
Cc1ccc(-c2nc3c(c(=O)[nH]c(=O)n3Cc3ccccc3)n2Cc2ccccc2)o1	-10.1%	-18.2%	3.9%	144.7%	-6.9%	?	/
CCOc1ccc(/C=C/C(=O)c2c(O)cc(C)oc2=O)cc1	-13.4%	-12.8%	-4.6%	?	-8.1%	-5.8	/
CCOc1ccc(CNC(=O)c2cccc(NC(=O)N3CCSc4ncccc43)c2)cc1	/	-19.3%	9.0%	28.6%	3.2%	/	/
O=C(OCc1cc(=O)n2nc(-c3cccs3)sc2n1)c1ccc(F)cc1	/	?	11.2µM*	?	-38.9%	/	?
Cc1cc(C)n(C(C)CC(=O)Nc2ccc(Cl)cc2C)n1 (stereo not drawn)	/	-10.0%	15.2%	9.9%	9.7%	/	/
Fc1cccc(-n2cc(-c3ccccc3)c3c(=S)nc[nH]c32)c1	17.5%	-6.6%	0.8%	28.7%	18.2%	2.7	/
N[C@H](C(=O)O)[C@H](O)C(=O)O	/	-3.3%[57.1 µM]	14.7%[57.1 µM]	1.3%[58.9 µM]	-13.4%[60.1 µM]	/	/
Cc1ccc(CSc2nnc3[nH]c(=O)cc(-c4ccccc4)n23)cc1	/	?	-17.3%	2.3%	-8.4%[60.1 µM]	/	/
CCN(CC)C(=O)c1sc2nc(-c3cccs3)cc(-c3cccs3)c2c1N	4.0%	3.6%	26.8%	36.9%	-7.8%	-6.3	/
Cc1ccc(O)c(N=Nc2ccccc2)n1	-4.3%	-1.7%[57.1 µM]	-12.7%[57.1 µM]	-8.8%[58.9 µM]	6.0%[60.1 µM]	-77.9*	/	TbPGK inh=14.6µM*
Cc1ccc(-c2cc3c(nn2)-c2ccccc2C3=O)cc1	1.7%	?	-0.1%	52.2%	-7.5%	?	/	TbPGK inh=5.8µM*
Cc1cccc(NC(=O)CSc2nc(C3CC3)nc3ccccc23)c1	-5.4%[11.6 µM]	39.8µM*	22.4µM*	22.4µM*	-5.6%	-1.4	67*
O=C1NC(C(=O)O)=CC(c2ccc([N+](=O)[O-])cc2)N1 (stereo not drawn)	2.6%	-10.5%	25.3%	3.5%	-5.9%	-21.7	/
CCOc1ccccc1NC(=O)C1=C(C)Nc2ncnn2C1c1ccco1 (stereo not drawn)	/	-19.9%	-22.1%	22.2%	3.0%[60.1 µM]	/	/
O=C(CC[C@H]1O[C@@H](n2cnc3c(NC(=O)c4ccccc4)ncnc32)[C@H](O)[C@@H]1O)NCC1CCCCC1	4.2%	/	/	/	/	-1.4	/
O=C1Nc2ccccc2C1=Nc1ccc(S(=O)(=O)Nc2nccs2)cc1	20µM*	20µM*	7.1%	8.91µM*	?	-78.7*	/	TbPGK inh=18.3µM*
O=c1c2cccc3c2c(nn1CN1CCOCC1)-c1ccccc1-3	-3.2%	7.4%	12.4%	-1.7%	-10.6%	-23.0	/
C[C@H](O)Cc1cn(-c2cc3cc(C#Cc4ccsc4)ccc3oc2=O)nn1	0.3%	-3.4%	/	?	-5.2%	-3.8	/
COc1cc2[nH]c(-c3ccc(C)cc3)cc(=O)c2cc1OC	14.9%	-7.6%	14.2%	-18.6%	-5.2%	-7.1	/
O=C(CNc1ccc2ccccc2c1)N/N=C/C=C/c1cccc([N+](=O)[O-])c1	-10.7%[11.6 µM]	15.8µM*	?	?	-10.5%	1.6	75.2*
SMILES	WRN helicase inh	POLH inh	Pol beta inh	Pol iota inh	POLK inh	PI5P4Ka inh	Pol iota confirm	others
COc1ccc(OC)c(-c2c3cc(O)c(=O)cc-3oc3cc(O)c(O)cc23)c1	79.4µM*	/	44.7µM*	?	?	-101.3*	/	TbPGK inh=0.366µM*
CCCSc1nnc(NC(=O)c2cc(=O)c3ccccc3o2)s1	/	6.0%	5.2%	5.1%	-13.3%	/	/
COc1cc(SC)ccc1C(=O)NNC(=O)c1cc(C)oc1C	-9.4%	-16.6%	/	90.8%	-6.9%	0.8	/	TbPGK inh=13µM*
CCCN(C)C1CN(Cc2cn(Cc3cccc(C(F)(F)F)c3)nn2)S(=O)(=O)C1 (stereo not drawn)	-0.3%	/	/	/	/	8.2	/
COc1ccc(Br)cc1CNC(=O)CN1C(=O)c2cccnc2Oc2ccc(C)cc21	/	?	32.6%	?	-16.0%	/	?
COc1cccc(C2SCC(=O)N2c2ccc(Cl)cc2)c1OC (stereo not drawn)	2.2%	-4.5%	0.2%	78.6%	-8.1%	-5.2	/
O=C(CCO)c1ccc(O)cc1	28.2µM*	3.55µM*	?	5.01µM*	8.91µM*	-65.0*	/	TbPGK inh=1.63µM*
O=C(O)c1ccc2c(c1)[C@@H]1C=CC[C@@H]1[C@H](c1ccccn1)N2	35.5µM*	6.31µM*	/	3.55µM*	10µM*	/	/	TbPGK inh=16.3µM*
NS(=O)(=O)c1ccc(CCNC(=O)C2COc3ccccc3C2)cc1 (stereo not drawn)	/	-5.0%	-1.1%	-11.5%	-4.3%[60.1 µM]	/	/
CCOc1ccc(/C=C2\SC(=S)N(NS(=O)(=O)c3ccccc3)C2=O)cc1OC	-22.4%	-5.5%	-0.1%	11.1%	-6.9%	-5.2	/
CCOc1ccc(C2CC(=O)c3c([nH]c(C(=O)OC)c3C)C2)cc1OC (stereo not drawn)	-16.7%[57.1 µM]	15.8µM*	?	13.3%	0.2%	6.3	?
COc1ccc(OC)c(N/C=C/C(=O)c2ccccc2)c1	-3.9%	0.5%	20.7%	-0.3%	-11.0%	-17.0	/	TbPGK inh=18.3µM*
COc1ccc(NC(=O)CNC(=O)Cn2ccc3ccccc3c2=O)cc1OC	/	-2.9%	14.8%	?	2.0%	/	/
O=C(CN1C(=O)/C(=C2\SC(=S)N(CCS(=O)(=O)O)C2=O)c2ccccc21)Nc1cccc(Br)c1	89.1µM*	?	?	?	?	-97.3*	/	TbPGK inh=14.6µM*
C/C(N)=C(/C#N)C(=O)CSc1nnc(-c2ccccc2)n1C	-1.1%	13.9%	-1.3%	27.2%	5.9%	-0.6	/
CCN(CC)S(=O)(=O)c1ccc(O)c(NC(=O)COc2ccc(S(=O)(=O)N3CCOCC3)cc2)c1	-25.6%	?	/	19.6%	-8.8%	-27.0	/
CCC(C)C(N)C(=O)NC(CC(N)=O)C(=O)NC(CC(C)C)C(=O)NC(CCCCN)C(=O)NC(C)C(=O)NC(CC(C)C)C(=O)NC(C)C(=O)NC(C)C(=O)NC(CC(C)C)C(=O)NC(C)C(=O)NC(CCCCN)C(=O)NC(CCCCN)C(=O)NC(C(=O)NC(CC(C)C)C(N)=O)C(C)CC (stereo not drawn)	/	/	/	/	-8.2%[60.1 µM]	/	/
COC(=O)C1(C(=O)OC)C[C@H](c2ccc(OC)cc2)N(Cc2ccccc2OC)[C@@H]1c1ccc(OC)cc1	-11.3%	/	/	/	/	7.2	/
O=C(Nc1ccc(Br)cn1)c1cccc(-c2cc3ccccc3oc2=O)c1	-29.3%	?	?	-14.7%	-24.6%	?	/
